Inconclusive results are not listed. More than one record can exist for a structure, and the calls need not agree. The source made the active and inactive calls. Rule for the calls, unless noted: active = hit-call score of the fitted dose curve at least 0.9, where 1 is the maximum; inconclusive = response in the unintended direction; inactive = score below 0.9.

For assay [1], the system named is rat Norepinephrine Transporter (NET), gene 83511. In words: NVS_TR_rNET: NovaScreen (NVS) Transporter Assay for rat Norepinephrine Transporter (NET) (AID 2283373). A digest of the protocol: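 Rat forebrain membranes; radioligand binding measured by filter-based scintillation counting 1 hour after dosing. Loss of specific binding versus DMSO baseline scored; primary screen in duplicate at 25 uM, actives followed up in concentration series.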

Assay [2] has as its target human Dopamine Transporter (DAT), SLC6A3 (gene 6531) (UniProt Q01959). In words: NVS_TR_hDAT: NovaScreen (NVS) Transporter Assay for human Dopamine Transporter (DAT) (AID 2283374).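 Note: activity means loss of bound radioligand signal relative to DMSO.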 In short, it runs like this: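 Cell-free radioligand binding to extracted human DAT protein, read 1 h after dosing by filter-based scintillation counting. Loss of specific binding scored against DMSO baseline; primary screen in duplicate at 25 uM, actives then run in concentration series.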

The target of assay [3] is rat Serotonin Transporter (SERT), Slc6a4 (gene 25553) (UniProt P31652). In words: NVS_TR_rSERT: NovaScreen (NVS) Transporter Assay for rat Serotonin Transporter (SERT) (AID 2283375). A digest of the protocol: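 Radioligand binding with competitive displacement on rat forebrain membrane preparations, counted by filtration and scintillation after 1 h. Primary single-point duplicates at 25 uM; active chemicals followed up in concentration-response. DMSO served as baseline.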

In assay [4] the target is human Norepinephrine Transporter (NET), SLC6A2 (gene 6530) (UniProt P23975). In words: NVS_TR_hNET: NovaScreen (NVS) Transporter Assay for human Norepinephrine Transporter (NET) (AID 2283377).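 Note: cell-free membrane protein extracted from CHO cells expressing human NET.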 In short, it runs like this:
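Radioligand binding to human NET in cell-free CHO-derived protein preparations, read by filter-based scintillation counting 1 hour after dosing. Loss of signal versus DMSO baseline indicated displacement; primary screening in duplicate at 25 uM, actives then titrated.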

For assay [5], the target named is mouse Estrogen Receptor alpha (Era), Esr1 (gene 13982) (UniProt P19785). In words: NVS_NR_mERa: NovaScreen (NVS) Nuclear Receptor Binding Assay for mouse Estrogen Receptor alpha (Era) (AID 2283378).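 Note: hit means loss of bound radioligand signal relative to DMSO.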 A digest of the protocol: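 Filter radiodetection of radioligand displacement from extracted receptor protein, measured 18 h post-dose. Single 25 uM concentration in duplicate initially, with concentration-series follow-up. Binding loss fitted relative to DMSO.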

In assay [6] the target is Estrogen receptor (Homo sapiens) (UniProt P03372). In words: OT_ERa_GFPERaERE_0120: Odyssey Thera (OT) 2-hour HeLa Transcription Induction Assay for Estrogen Receptor (AID 2283382). In short, it runs like this:
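HeLa, 384-well, 2 h chemical exposure; GFP reporter induction (ERE), fluorescence microscopy; high content image analysis; positive fitting direction vs DMSO.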

In assay [7] the target is Peroxisome proliferator-activated receptor gamma (Homo sapiens) (UniProt P37231). The assay can be described thus: OT_PPARg_PPARgSRC1_0480: Odyssey Thera (OT) 8-hour Protein-Complementation Assay for Peroxisome Proliferator-activated Receptor Gamma / SRC-1 Co-activator (AID 2283387).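 Note: nuclear to cytoplasmic split Venus YFP fluorescence ratio reporting PPARg SRC-1 interaction.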 A digest of the protocol:
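Protein-fragment complementation of split Venus YFP reports PPARg/SRC-1 interaction in HEK293T (transfected 48 h before treatment), exposed 8 h. Readout: N/C fluorescence ratio at 488 nm from imaging, Draq5 for segmentation, positive fit relative to DMSO.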

Assay [8] has the same target. In words: OT_PPARg_PPARgSRC1_1440: Odyssey Thera (OT) 24-hour Protein-Complementation Assay for Peroxisome Proliferator-activated Receptor Gamma/ SRC-1 Co-activator (AID 2283388).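 Note: nuclear to cytoplasmic ratio of reconstituted Venus YFP fluorescence in fixed imaged cells.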 A digest of the protocol: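 Readout is the 488 nm N/C fluorescence ratio from fixed, Draq5-stained HEK293T cells after 24 h compound exposure. Cells carried transiently transfected PPARg and SRC-1 fused to Venus fragments, transfected 48 h before treatment.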

Assay [9] in a line: CEETOX_H295R_11DCORT: CeeTox H295R High-throughput Steroidogenesis Assay for 11-Deoxycortisol (11DCORT) (AID 2283432; active = hit-call score of the fitted dose curve at least 0.9, where 1 is the maximum; inactive = score below 0.9). The conditions noted are these: actives raise or lower the signal. In short, it runs like this: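 Human adrenal H295R cells were prestimulated with 10 uM forskolin for 48 h, then exposed to test chemical (0.1% DMSO final) for 48 h. Medium 11-deoxycortisol was quantified by MTBE extraction and HPLC-MS/MS; bidirectional fitting relative to DMSO.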

Assay [10] in a line: CEETOX_H295R_OHPREG: CeeTox H295R High-throughput Steroidogenesis Assay for OH-Pregnenolone (OHPREG) (AID 2283434; active = hit-call score of the fitted dose curve at least 0.9, where 1 is the maximum; inactive = score below 0.9). To be noted: actives raise or lower the signal. In short, it runs like this:
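Human adrenal H295R cells were prestimulated 48 h with 10 uM forskolin, then exposed 48 h to chemical in 0.1% DMSO. Medium 17alpha-hydroxypregnenolone was quantified by HPLC-MS/MS after MTBE extraction; bidirectional fitting versus DMSO baseline.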

A short description of assay [11]: CEETOX_H295R_OHPROG: CeeTox H295R High-throughput Steroidogenesis Assay for OH-Progesterone (OHPROG) (AID 2283435; active = hit-call score of the fitted dose curve at least 0.9, where 1 is the maximum; inactive = score below 0.9;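 for AC50: 17alpha-hydroxyprogesterone secreted into medium measured by HPLC-MS/MS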). To be noted: actives raise or lower the signal. In short, it runs like this: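 H295R, 10 uM forskolin prestim 48 h; cmpd in 0.1% DMSO 48 h; medium MTBE-extracted, HPLC-MS/MS for OH-progesterone; 7-pt std curve; bidirectional fit vs DMSO; MTT viability, chemicals diluted until viability >/=70%.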

Assay [12] is described as follows: CEETOX_H295R_CORTISOL: CeeTox H295R High-throughput Steroidogenesis Assay for Cortisol (AID 2283438; active = hit-call score of the fitted dose curve at least 0.9, where 1 is the maximum; inactive = score below 0.9;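 note: cortisol secreted into medium quantified by LC-MS/MS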). To be noted: actives raise or lower the signal. In short, it runs like this: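 Forskolin 10 uM 48 h prestim → test cmpd in DMSO (0.1% final) 48 h → medium MTBE-extracted → LC-MS/MS cortisol vs 7-pt std curve. Gain/loss of signal fitted vs DMSO. MTT viability in same wells.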

For assay [13], the target named is Retinoic acid receptor RXR-alpha (Homo sapiens) (UniProt P19793). In words: OT_NURR1_NURR1RXRa_1440: Odyssey Thera (OT) 24-hour HEK293T Protein Complementation Assay for Nurr1/retinoid X receptor (RXR) (AID 2283386). A digest of the protocol:
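Interaction of Nurr1 with RXRα brings fused reporter fragments together in human HEK293T cells, restoring a functional reporter. Fluorescence intensity is measured 24 h after chemical treatment, and values are analysed in the positive direction against DMSO.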

In assay [14] the target is Agonist Androgen Response Element (ARE), AR (gene 367) (UniProt P10275). In words: OT_AR_ARELUC_AG_1440: Odyssey Thera (OT) 24-hour CHO-K1 Luciferase Assay for Agonist Androgen Response Element (ARE) (AID 2283379). A digest of the protocol: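 Seed CHO-K1 cells; dose compounds for 24 h; add D-luciferin plus ATP in PBS; read luminescence. Signal increase relative to vehicle defines agonist activity, with at least 3 replicate wells per sample.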

Assay [15] concerns the target Bile acid receptor (Homo sapiens) (UniProt Q96RI1). The assay can be described thus: OT_FXR_FXRSRC1_0480: Odyssey Thera (OT) 8-hour HEK293T Protein-Complementation Assay for Farnesoid X receptor/SRC-1 Co-activator (AID 2283383). In short, it runs like this:
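Human kidney HEK293T cells carried FXR/SRC-1 fragment-complementation constructs. Compounds were added and incubated 8 h. Reporter reassembly upon receptor–co-activator interaction was then quantified by fluorescence, with curves fitted in the positive direction relative to DMSO.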

The target is the same in assay [16]. In words: OT_FXR_FXRSRC1_1440: Odyssey Thera (OT) 24-hour HEK293T Protein-Complementation Assay for Farnesoid X receptor/SRC-1 Co-activator (AID 2283384). In short, it runs like this: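 Compounds are applied to human kidney HEK293T cells expressing bait and prey fused to reporter protein fragments; after 24 h, reconstituted reporter fluorescence is measured. Activity is fitted as signal gain over DMSO.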

Assay [17] deals with Retinoic acid receptor RXR-alpha (Homo sapiens) (UniProt P19793). In words: OT_NURR1_NURR1RXRa_0480: Odyssey Thera (OT) 8-hour HEK293T Protein Complementation Assay for Nurr1/retinoid X receptor (RXR) (AID 2283385). In short, it runs like this:
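8 h compound exposure, HEK293T; Nurr1/RXRα fragment complementation; fluorescence intensity; positive fitting direction vs DMSO baseline.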

A short description of assay [18]: CEETOX_H295R_ANDR: CeeTox H295R High-throughput Steroidogenesis Assay for Androstenedione (ANDR) (AID 2283436; active = hit-call score of the fitted dose curve at least 0.9, where 1 is the maximum; inactive = score below 0.9). To be noted: actives raise or lower the signal. In short, it runs like this:
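H295R human adrenal cells (passages ≤10) were exposed to test chemicals for 48 h; androstenedione in medium was MTBE-extracted and quantified by HPLC-MS/MS against a 7-point standard curve. Bidirectional fitting used DMSO as baseline.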

The target in assay [19] is Estrogen receptor beta (Homo sapiens) (UniProt Q92731). In words: OT_ER_ERbERb_1440: Odyssey Thera (OT) 24-hour HEK293T Protein-Complementation Assay for Estrogen Receptor-beta/-beta Homodimer (AID 2283380).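 Note: fluorescence gain from ER beta LBD homodimer complementation read by laser scanning cytometry; scored as signal increase over DMSO baseline for both agonists and antagonists.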 In short, it runs like this: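 HEK293T cells stably expressing human ER-beta LBD (aa 310-547) PCA homodimer pair, dosed 24 h; formaldehyde-fixed, Draq5-stained. Readout: increase in nuclear (agonist) or nuclear plus cytoplasmic (antagonist) fluorescence intensity versus DMSO, gain-of-signal fitting.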
Sequence of Estrogen receptor beta (Homo sapiens) (Q92731 whole entry, looked up, the tested form may be a part): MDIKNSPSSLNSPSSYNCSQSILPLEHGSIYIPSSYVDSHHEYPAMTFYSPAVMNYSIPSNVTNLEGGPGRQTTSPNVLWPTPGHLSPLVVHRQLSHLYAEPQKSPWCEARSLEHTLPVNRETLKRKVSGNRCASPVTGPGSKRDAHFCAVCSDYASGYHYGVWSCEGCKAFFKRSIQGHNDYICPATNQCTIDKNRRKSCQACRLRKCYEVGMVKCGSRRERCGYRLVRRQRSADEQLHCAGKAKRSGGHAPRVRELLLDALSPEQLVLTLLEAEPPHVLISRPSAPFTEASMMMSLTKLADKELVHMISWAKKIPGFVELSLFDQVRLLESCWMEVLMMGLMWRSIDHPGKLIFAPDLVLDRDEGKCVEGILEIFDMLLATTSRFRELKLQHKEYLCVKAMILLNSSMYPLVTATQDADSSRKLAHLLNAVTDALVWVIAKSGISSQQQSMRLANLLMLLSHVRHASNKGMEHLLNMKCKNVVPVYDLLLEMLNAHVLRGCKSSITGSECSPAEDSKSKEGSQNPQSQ

Sequence of Estrogen receptor (Homo sapiens) (P03372 whole entry, looked up): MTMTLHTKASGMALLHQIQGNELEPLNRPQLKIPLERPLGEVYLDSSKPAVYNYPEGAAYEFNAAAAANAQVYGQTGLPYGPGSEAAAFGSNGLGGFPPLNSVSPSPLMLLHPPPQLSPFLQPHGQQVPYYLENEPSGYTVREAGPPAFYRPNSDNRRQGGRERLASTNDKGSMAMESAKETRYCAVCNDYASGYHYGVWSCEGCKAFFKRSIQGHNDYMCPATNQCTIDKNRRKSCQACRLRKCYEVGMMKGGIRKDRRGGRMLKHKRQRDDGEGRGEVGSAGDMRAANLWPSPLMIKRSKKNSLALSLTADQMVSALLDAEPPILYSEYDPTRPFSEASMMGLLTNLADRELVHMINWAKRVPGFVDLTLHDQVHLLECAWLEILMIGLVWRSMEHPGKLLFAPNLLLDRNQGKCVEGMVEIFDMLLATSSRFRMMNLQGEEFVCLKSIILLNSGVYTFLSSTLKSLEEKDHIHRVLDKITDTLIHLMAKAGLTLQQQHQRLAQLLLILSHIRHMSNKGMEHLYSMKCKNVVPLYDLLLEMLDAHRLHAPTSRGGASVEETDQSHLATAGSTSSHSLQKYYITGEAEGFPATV
Sequence of Peroxisome proliferator-activated receptor gamma (Homo sapiens) (P37231 whole entry, looked up, the tested form may be a part): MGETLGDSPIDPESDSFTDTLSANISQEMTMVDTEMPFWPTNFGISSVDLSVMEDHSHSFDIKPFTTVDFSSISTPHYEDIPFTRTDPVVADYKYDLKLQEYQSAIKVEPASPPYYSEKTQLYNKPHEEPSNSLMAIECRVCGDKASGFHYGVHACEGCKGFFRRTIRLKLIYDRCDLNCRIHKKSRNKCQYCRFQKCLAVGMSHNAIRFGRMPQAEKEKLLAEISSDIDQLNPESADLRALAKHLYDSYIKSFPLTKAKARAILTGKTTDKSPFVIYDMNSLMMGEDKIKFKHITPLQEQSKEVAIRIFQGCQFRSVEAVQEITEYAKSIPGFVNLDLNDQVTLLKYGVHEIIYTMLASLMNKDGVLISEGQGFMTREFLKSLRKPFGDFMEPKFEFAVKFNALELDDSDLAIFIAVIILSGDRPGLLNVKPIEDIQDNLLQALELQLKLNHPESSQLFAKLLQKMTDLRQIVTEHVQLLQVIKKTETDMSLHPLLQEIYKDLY
Sequence of Retinoic acid receptor RXR-alpha (Homo sapiens) (P19793 whole entry, looked up, the tested form may be a part): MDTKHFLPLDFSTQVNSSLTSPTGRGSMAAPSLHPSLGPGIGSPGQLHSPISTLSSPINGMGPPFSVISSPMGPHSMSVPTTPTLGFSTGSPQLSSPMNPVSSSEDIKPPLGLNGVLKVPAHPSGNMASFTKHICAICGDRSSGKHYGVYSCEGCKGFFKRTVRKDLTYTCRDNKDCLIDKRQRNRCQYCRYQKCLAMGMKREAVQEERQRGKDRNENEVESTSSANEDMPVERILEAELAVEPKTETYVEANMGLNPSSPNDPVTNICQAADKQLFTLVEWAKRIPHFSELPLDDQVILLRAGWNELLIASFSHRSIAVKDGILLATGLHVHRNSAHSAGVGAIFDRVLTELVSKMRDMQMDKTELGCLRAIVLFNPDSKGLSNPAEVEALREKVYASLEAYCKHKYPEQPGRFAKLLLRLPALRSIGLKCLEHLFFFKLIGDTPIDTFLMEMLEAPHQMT
Sequence of Agonist Androgen Response Element (ARE), AR (gene 367) (P10275 whole entry, looked up): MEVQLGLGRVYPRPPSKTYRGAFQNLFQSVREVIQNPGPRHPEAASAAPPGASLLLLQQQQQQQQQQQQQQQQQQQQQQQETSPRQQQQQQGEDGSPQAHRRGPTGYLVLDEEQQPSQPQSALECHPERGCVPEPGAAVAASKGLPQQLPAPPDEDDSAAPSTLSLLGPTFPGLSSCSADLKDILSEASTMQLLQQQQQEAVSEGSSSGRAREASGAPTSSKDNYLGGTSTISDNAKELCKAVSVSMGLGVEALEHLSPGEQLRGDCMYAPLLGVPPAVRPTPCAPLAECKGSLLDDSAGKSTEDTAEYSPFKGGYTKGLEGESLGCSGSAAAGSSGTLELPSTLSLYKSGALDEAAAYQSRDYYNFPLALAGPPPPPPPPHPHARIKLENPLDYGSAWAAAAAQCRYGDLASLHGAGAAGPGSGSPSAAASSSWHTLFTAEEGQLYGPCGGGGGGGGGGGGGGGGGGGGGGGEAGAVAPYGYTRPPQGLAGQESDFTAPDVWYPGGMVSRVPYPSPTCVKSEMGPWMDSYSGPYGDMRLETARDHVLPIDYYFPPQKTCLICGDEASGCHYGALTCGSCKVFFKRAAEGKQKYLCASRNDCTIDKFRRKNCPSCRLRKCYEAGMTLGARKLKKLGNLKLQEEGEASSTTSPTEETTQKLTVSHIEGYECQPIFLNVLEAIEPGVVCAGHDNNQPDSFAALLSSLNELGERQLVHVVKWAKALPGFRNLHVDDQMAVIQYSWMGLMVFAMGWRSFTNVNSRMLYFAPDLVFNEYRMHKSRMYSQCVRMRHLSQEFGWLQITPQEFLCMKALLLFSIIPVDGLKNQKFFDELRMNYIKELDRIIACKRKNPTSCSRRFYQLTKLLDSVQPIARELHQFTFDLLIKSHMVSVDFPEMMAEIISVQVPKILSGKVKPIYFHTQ
Sequence of Bile acid receptor (Homo sapiens) (Q96RI1 whole entry, looked up, the tested form may be a part): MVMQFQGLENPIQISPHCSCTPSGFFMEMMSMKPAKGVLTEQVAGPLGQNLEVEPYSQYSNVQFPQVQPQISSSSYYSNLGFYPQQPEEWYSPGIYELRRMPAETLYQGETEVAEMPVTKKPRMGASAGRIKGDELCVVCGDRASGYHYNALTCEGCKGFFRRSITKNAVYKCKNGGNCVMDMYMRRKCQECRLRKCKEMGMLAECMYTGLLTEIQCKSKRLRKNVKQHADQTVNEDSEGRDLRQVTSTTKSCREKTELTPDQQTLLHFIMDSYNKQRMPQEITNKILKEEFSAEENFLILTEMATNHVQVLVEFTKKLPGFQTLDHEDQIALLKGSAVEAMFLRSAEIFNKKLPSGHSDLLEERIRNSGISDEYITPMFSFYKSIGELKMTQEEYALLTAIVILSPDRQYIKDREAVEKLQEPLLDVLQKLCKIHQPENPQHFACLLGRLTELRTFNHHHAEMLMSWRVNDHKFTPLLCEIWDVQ
Sequence of human Dopamine Transporter (DAT), SLC6A3 (gene 6531) (Q01959 whole entry, looked up): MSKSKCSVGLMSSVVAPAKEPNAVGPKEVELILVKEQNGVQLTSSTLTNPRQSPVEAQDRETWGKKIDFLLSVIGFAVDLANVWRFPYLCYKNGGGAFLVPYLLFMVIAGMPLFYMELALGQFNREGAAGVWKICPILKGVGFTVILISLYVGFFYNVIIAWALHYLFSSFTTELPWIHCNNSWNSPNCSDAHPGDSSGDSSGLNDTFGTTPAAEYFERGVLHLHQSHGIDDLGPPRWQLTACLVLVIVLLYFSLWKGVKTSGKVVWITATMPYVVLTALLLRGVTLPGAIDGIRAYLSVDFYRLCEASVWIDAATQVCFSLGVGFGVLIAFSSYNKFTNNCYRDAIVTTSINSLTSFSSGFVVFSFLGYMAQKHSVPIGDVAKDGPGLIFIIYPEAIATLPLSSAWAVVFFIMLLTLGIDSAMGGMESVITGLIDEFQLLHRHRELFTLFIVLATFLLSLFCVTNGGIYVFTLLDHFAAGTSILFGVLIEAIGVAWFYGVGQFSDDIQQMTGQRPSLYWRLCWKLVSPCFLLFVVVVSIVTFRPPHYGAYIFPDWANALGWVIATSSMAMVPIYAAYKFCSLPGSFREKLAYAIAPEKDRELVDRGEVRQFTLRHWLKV
Sequence of human Norepinephrine Transporter (NET), SLC6A2 (gene 6530) (P23975 whole entry, looked up): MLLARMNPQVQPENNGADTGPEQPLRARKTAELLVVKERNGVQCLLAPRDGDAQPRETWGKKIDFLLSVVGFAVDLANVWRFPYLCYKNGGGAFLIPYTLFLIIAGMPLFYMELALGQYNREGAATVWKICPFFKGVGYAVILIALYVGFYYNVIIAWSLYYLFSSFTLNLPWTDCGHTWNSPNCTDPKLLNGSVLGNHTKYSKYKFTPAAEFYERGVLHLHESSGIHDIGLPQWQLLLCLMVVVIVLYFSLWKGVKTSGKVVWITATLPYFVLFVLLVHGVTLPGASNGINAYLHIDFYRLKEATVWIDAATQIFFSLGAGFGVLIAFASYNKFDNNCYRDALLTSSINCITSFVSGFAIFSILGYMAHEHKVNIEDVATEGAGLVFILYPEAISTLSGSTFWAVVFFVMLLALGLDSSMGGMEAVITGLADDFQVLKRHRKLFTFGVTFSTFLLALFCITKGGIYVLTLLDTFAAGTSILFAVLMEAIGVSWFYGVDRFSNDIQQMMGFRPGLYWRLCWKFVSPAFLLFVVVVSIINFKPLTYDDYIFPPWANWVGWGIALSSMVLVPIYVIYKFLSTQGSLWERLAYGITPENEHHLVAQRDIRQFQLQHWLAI

In general, AC50 refers to the midpoint of the concentration-response curve, whichever way the signal moves. On to `COc1cccc(-c2ccc(/C=C\CN3CCCCCC3)cc2Cl)c1`, for which the AC50 is 9.83 µM (active) in [1], 5.87 µM (active) in assay [2] and 2.67 µM (active) in assay [4]. For the same compound, the outcome in assay [3], in [5], in [6], in [7], in assay [8] and in assay [9] was inactive. Besides, the call in assay [10], in assay [11] and in assay [12] was inactive.

With `Nc1ccc(Nc2ccccc2)cc1`, the AC50 is 7.42 µM (active) in assay [2]; 6.87 µM (active) in [4]; 83.7 µM (active) in [10]; 13.9 µM (active) in assay [11]; 65.8 µM (active) in assay [12]. In addition, the outcome in [6], in assay [13], in [7], in [8] and in assay [9] was inactive.

Consider `CC1(C)C(=O)N(Br)C(=O)N1Br`, for which the compound was called inactive in [14], in assay [15], in [16], in [17], in assay [13] and in [7]. For the same compound, the outcome in [8] was inactive.

Consider `CC(C)=CCC/C(C)=C/CO`, for which the outcome in assay [14], in assay [15], in assay [13], in assay [7] and in [8] was inactive.

In the case of `Cc1ccc(N)cc1O`, the call in assay [14], in assay [6], in assay [17], in assay [13], in assay [7] and in [8] was inactive. For the same compound, the compound was called inactive in assay [9], in [10], in assay [18] and in [12]. Besides, the results for the AC50 in [13] and in [11] were 50 µM (active) and 39.8 µM (active), respectively.

Consider `COC(=O)c1ccccc1O`, for which the compound was classed as inactive in assay [19], in assay [6] and in assay [17].

Regarding `C1N2CN3CN1CN(C2)C3`, the call in assay [14], in assay [19], in [15], in assay [16], in assay [17] and in assay [13] was inactive. For the same compound, the compound was called inactive in [7] and in assay [8].

For the compound `C=CCCCCCCCCC(=O)O`, the result in assay [19], in assay [6], in [17], in [13], in [7] and in assay [8] was inactive. The compound was classed as inactive in assay [9], in assay [11] and in assay [12]. Moreover, the AC50 in assay [10] is 36.5 µM (active).

Take `CC(C)=CCCC(C)=CC=O`: the compound was called inactive in [19], in assay [6], in assay [13], in [7], in assay [8] and in assay [9]. Also, the outcome in assay [10] and in [11] was inactive. Further, the AC50 in assay [12] was 75 µM (active).

The values above are taken from PubChem BioAssay (EPA / NIEHS).
